Assay outcomes as filed in PubChem BioAssay.
TEAD-YAP inh = TEAD-YAP interaction inhibition; HEK-TIYL cells, TEAD-Gal4/YAP UAS-luciferase luminescence; inhibition, % at 9.12 µM; 640,000 tested, 1.4% active; in the data active = inhibition above about 32%;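 also: 0% = median of test compound wells and 100% = reference inhibitor wells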
MITF inh = human MITF inhibition, primary screen | 650,000 tested, 0.91% active | AlphaScreen MITF homodimerization, bead proximity signal | inhibition, % at 2.6 µM; in the data active = inhibition above about 50%;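 also: 0% = vehicle wells with protein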
Target sequence (O75030 whole entry, looked up): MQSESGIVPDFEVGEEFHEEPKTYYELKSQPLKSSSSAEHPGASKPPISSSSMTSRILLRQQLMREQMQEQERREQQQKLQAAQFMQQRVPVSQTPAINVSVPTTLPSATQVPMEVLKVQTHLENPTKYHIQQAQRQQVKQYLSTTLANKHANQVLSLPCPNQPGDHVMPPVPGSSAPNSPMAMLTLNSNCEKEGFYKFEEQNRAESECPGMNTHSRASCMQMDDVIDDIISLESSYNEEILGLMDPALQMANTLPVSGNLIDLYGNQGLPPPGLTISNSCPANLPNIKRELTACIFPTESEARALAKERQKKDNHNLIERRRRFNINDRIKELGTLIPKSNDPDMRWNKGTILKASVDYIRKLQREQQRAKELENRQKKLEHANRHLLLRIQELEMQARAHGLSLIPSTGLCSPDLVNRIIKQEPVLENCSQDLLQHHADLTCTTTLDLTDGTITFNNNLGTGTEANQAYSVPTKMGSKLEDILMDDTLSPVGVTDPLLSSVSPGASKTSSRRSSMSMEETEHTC
GPR151 activ = human GPR151 activation. AID 1508602. 650,000 tested, 1% active. activation, % at 11.2 µM. Q8TDV0. PathHunter beta-arrestin GPR151 cells, luminescence; in the data active = activation above about 4.9%;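 also: 0% = median of compound wells and 100% = cells with positive control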
FBW7 activator = activators of human E3 ligase FBW7; Q969H0; AlphaScreen FBW7–phospho-cyclin E peptide binding, activator screen; normalized activity (activation), % at 26.1 µM; 650,000 tested, 0.13% active; in the data active = normalized activity above about 1.9%;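 also: purified mutant Fbw7 with reduced substrate affinity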
Numbers without * were called inactive. In the library only some 3.4% were active in any assay of this set; here they are far more common.

SMILES | TEAD-YAP inh | MITF inh | GPR151 activ | FBW7 activator
CCOc1ccccc1OCC(=O)N/N=C1\CCCC(=O)C1 | 47.8* | -5.0 | 1.1 | 0.0
CC(C)NC(=S)N/N=C/c1cccc(O)c1O | -15.2 | 89.6* | -0.9 | -1.2
O=C(/C=C/c1ccc2c(c1)OCO2)Nc1ccccc1C(=O)O | 46.7* | 20.3 | -6.7 | 0.0
O=C(NCc1ccccc1)/C(=C\C=C\c1ccccc1)NC(=O)c1ccc([N+](=O)[O-])cc1 | 55.6* | 4.1 | -1.0 | -0.1
CNC(=O)C(=O)NCCC1CCCCN1S(=O)(=O)c1ccc(C)cc1 (stereo unspecified) | 1.5 | 3.1 | 1.0 | 0.0
COc1ccc(S(=O)(=O)N(Cc2ccccc2)c2ccccc2C(=O)NC2CC2)cc1 | 46.9* | 3.8 | 0.5 | 1.6
CCOC(=O)N1CCN(c2nc3ccccc3nc2NS(=O)(=O)c2ccccc2)CC1 | -0.3 | 15.6 | -2.1 | 0.8
CCCCC(=O)NC(c1ccc(Cl)cc1)c1ccc2cccnc2c1O (stereo unspecified) | 84.7* | 27.0 | -0.4 | -1.4
COC(=O)c1ccsc1NC(=O)CSc1ccccc1 | -46.5 | -1.4 | -0.5 | -0.1
CC(C)CC(C(=O)N1CCCCCC1)N1Cc2ccccc2C1=O (stereo unspecified) | 4.0 | -0.2 | -0.1 | 0.0
CCNc1cc(N2CCN(C)CC2)c2noc3c2c1C(=O)c1ccccc1-3 | 4.9 | 16.1 | -1.3 | -0.4
CC(=O)Nc1cccc2c1C(=O)c1cccc(NC(C)=O)c1C2=O | 3.5 | -9.1 | -1.1 | 0.3
COc1ccc(C2=CC(c3cc(OC)c(OC)c(OC)c3)n3ncnc3N2)cc1OC (stereo unspecified) | 53.6* | 1.6 | -1.7 | 0.1
COc1cccc(C(=O)Nc2ccc3oc(=O)ccc3c2)c1 | -17.4 | -2.2 | 0.7 | 0.0
COc1cccc(NC(=O)c2cnc(SCC(=O)N3CCN(c4ccccc4)CC3)n(C)c2=O)c1 | 35.5* | -6.6 | -2.2 | -0.1
CN(C)c1cccc(Nc2ccnc3c(-c4ccc(O)cc4)cnn23)c1 | -37.6 | -9.5 | 0.9 | -0.3
C/C=C/COC(=O)C1=C(C)NC(=O)NC1c1ccc(Cl)cc1Cl (stereo unspecified) | 63.8* | 5.3 | 0.4 | -0.1
COc1ccc(CCNc2nc(-c3ccc(OC)nc3)ncc2C)cc1 | 41.4* | 3.5 | -1.7 | -0.1
COCCNC(=O)C(OC(=O)c1ccco1)c1ccccc1OC (stereo unspecified) | 13.9 | 8.6 | -0.5 | 1.9*
CC(=O)c1cccc(NC(=O)c2cc(-c3cccc(O)c3)on2)c1 | -24.8 | 0.0 | -0.7 | -0.1
CCc1ccc(C2NC(=O)NC(C)=C2C(=O)OCc2ccc3c(c2)OCO3)cc1 (stereo unspecified) | 54.6* | -2.8 | -1.4 | -0.1
Nc1ccc(/C=C/c2nc3ccccc3o2)cc1 | 44.5* | 11.9 | -3.8 | 0.0
CCOC(CCCNc1ncnc2sccc12)OCC | 24.7 | 6.4 | 2.1 | 0.3
O=c1oc(-c2cccc(-n3c(=O)c4ccccc4c4ccccc4c3=O)c2)nc2ccccc12 | -2.5 | -2.8 | 1.1 | -0.1
CCOC(CNC(=O)c1nnc(CS(=O)(=O)c2ccccc2)o1)OCC | -6.1 | -5.7 | -1.3 | 0.4
SMILES | TEAD-YAP inh | MITF inh | GPR151 activ | FBW7 activator
CN1CCN(Cc2nc(-c3ccc(F)cc3)cs2)CC1CCO (stereo unspecified) | -4.1 | 9.1 | -2.6 | -0.1
O=S(=O)(c1ccc(-c2csc(=Nc3ccc(F)cc3)n2CCO)cc1)N1CCCC1 | 47.5* | 44.3 | 1.3 | -0.1
COc1cc(C(=O)N2CCN(CC3CC=CCC3)CC2)cc(OC)c1OC (stereo unspecified) | 6.2 | 32.3 | 1.2 | -0.1
CN1CCC(=NNC(=O)c2cc(O)c(O)c(O)c2)CC1 | -2.1 | 82.8* | -0.3 | -0.3
COc1ccc(Cl)cc1C(=O)Nc1c2c(nn1-c1ccccc1C)CS(=O)(=O)C2 | -6.5 | 3.3 | -0.7 | -0.2
OC(COc1ccccc1F)CN1CCN(c2ccccc2)CC1 (stereo unspecified) | 6.6 | 1.8 | 4.2 | -0.1
COc1ccc(N=CC2=C(O)c3ccccc3C2=O)cc1 | 42.7* | 14.6 | -3.5 | 0.0
N#C/C(=C\c1ccc(-c2ccc(S(=O)(=O)Nc3ncccn3)cc2)o1)c1ccccn1 | 7.9 | 7.1 | -1.6 | -0.3
c1cnc(Nc2nc(NCCN3CCOCC3)c3ncn(-c4ccsc4)c3n2)cn1 | 65.7* | -0.4 | 1.6 | -0.1
c1ccc2c(OCCCCCn3ccnc3)cccc2c1 | 2.9 | -0.3 | 0.4 | -0.1
COc1ccc(/C=C/c2ccc3ccccc3[n+]2[O-])cc1 | 71.9* | 3.3 | -3.4 | 0.0
Cc1nc(C(=O)N2CCCC(CNS(=O)(=O)Cc3ccccc3)C2)cs1 (stereo unspecified) | -1.2 | -1.7 | -0.4 | 0.0
COc1cccc2cc(-c3ccccc3)c(=O)oc12 | -19.6 | -3.2 | -7.9 | 0.0
CCOC(=O)c1cc2sc(Br)cc2n1CC(=O)N(C)C | 34.4* | -12.1 | 0.5 | -0.2
Cc1cc(=O)oc2cc(OCC(=O)N/N=C/c3ccco3)ccc12 | 19.1 | -1.7 | 0.4 | 0.0
COc1ccc(CCNc2nc(-c3c(C)noc3C)ncc2C)cc1 | 40.9* | -3.6 | 0.5 | 0.1
CC1=C(C(=O)OC(C)C)C(c2cccs2)C2=C(CC(c3ccccc3)CC2=O)N1 (stereo unspecified) | 41.8* | -22.9 | -2.1 | 0.4
COc1cccc2cc(C(=O)Nc3ccccc3)c(=Nc3ccc(C#N)cc3)oc12 | -43.6 | 12.7 | -0.1 | -0.1
O=C(N/N=C/c1ccc(O)cc1)c1cc(O)c(O)c(O)c1 | 8.4 | 59.3* | -0.3 | -0.2
CCOC(=O)c1c(C(F)(F)F)nc2n1CCN(C(=O)c1cnn(CC)c1)C2 | -6.2 | 16.5 | -0.1 | 0.7
CCOc1ccc(NC(=O)C2CC(=O)N(CC)C(=Nc3ccc(C)c(C)c3)S2)cc1 (stereo unspecified) | 11.5 | -3.1 | 0.4 | 0.0
CC1CCC(N2CCN(C(=O)c3ccccc3)CC2)CC1 (stereo unspecified) | -10.8 | 42.7 | 0.6 | -0.2
N#Cc1c(N)nc2sc(C(N)=O)c(N)c2c1-c1cccs1 | 42.1* | -7.7 | 0.0 | 0.2
O=c1oc2cc(O)ccc2cc1-c1ccc(Cl)cc1 | 42.1* | -16.8 | -11.7 | 0.9
CC(C)n1c(O)c(N=NC(=O)Cc2csc(N3CCOCC3)n2)c2ccccc21 | 82.3* | 16.9 | -1.4 | -0.3
SMILES | TEAD-YAP inh | MITF inh | GPR151 activ | FBW7 activator
Cc1ccc(S(=O)(=O)NC(=O)c2cccc(Br)c2)cc1 | -2.9 | -3.7 | 1.6 | -0.1
O=C(N/N=C/c1c(O)ccc2ccccc12)c1ccc(=O)[nH]n1 | 86.2* | 67.8* | 0.2 | -0.8
Oc1c(Cl)cc(CN2CCOCC2)c2cccnc12 | 85.5* | 100.5* | 0.2 | -0.7
N#Cc1cc([N+](=O)[O-])ccc1Sc1nnnn1-c1ccccc1 | 45.9* | 5.9 | 1.2 | -0.1
COc1cc(OC)c(/C=C2/C(=O)Nc3ccccc32)c(OC)c1 | 53.5* | 0.1 | 2.1 | -0.1
CCN1CCN(CC(O)CN2CCn3c4c(c5cc(C6CCCCC6)ccc53)CCCC42)CC1 (stereo unspecified) | -1.3 | 50.6* | -0.9 | 0.2
